The results in this text go back to PubChem BioAssay (NCATS).

Results filed as inconclusive are left out. Active and inactive are the calls of the source. Calls follow the shape of the dose curve; as a rule, active = well fitted curve in the direction sought with a large enough effect; inconclusive = small, poorly fitted or top-dose-only effect, or another doubt; inactive = no such curve, though single readings can be large; an effect the other way counts as inactive or inconclusive.

Test [1] can be described thus: qHTS of pediatric cancer cell lines to identify multiple opportunities for drug repurposing: Primary screen for LAN-5 cells (AID 1347100). Also: potency is read from the fitted curve at half-maximal effect. The essentials: (§1)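 Cells (500-1,000/well) rested 5 h, then received compounds for 48 h; metabolically active cells were measured by CellTiter-Glo luminescence. Final concentrations spanned up to 46 µM (MIPE, 11-point) or 0.59 nM-46 µM (NPC, 8-point) in primary screens, 11-point in follow-ups.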
For orientation: qHTS replaces the single test concentration by a dilution series.

Test [2] can be described thus: qHTS of pediatric cancer cell lines to identify multiple opportunities for drug repurposing: Primary screen for BT-12 cells (AID 1347101). Also: nearly all actives have a fitted effect of over 25% in size. Also: potency is read from the fitted curve at half-maximal effect. An outline of the steps: as §1
Test [3] in a line: qHTS of pediatric cancer cell lines to identify multiple opportunities for drug repurposing: Primary screen for Rh18 cells (AID 1347102). Also: nearly all actives have a fitted effect of over 65% in size. Also: potency is read from the fitted curve at half-maximal effect. An outline of the steps: as §1
Test [4] in a line: qHTS of pediatric cancer cell lines to identify multiple opportunities for drug repurposing: Primary screen for OHS-50 cells (AID 1347103). Also: nearly all actives have a fitted effect of over 40% in size. Also: potency is read from the fitted curve at half-maximal effect. An outline of the steps:
as §1

A short description of test [5]: qHTS of pediatric cancer cell lines to identify multiple opportunities for drug repurposing: Primary screen for RD cells (AID 1347104). Also: nearly all actives have a fitted effect of over 55% in size. Also: potency is read from the fitted curve at half-maximal effect. An outline of the steps:
(§2)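 Plated cells (500-1,000 per well, growth media) were allowed to settle for 5 hours, treated with compound dilutions for 48 hours, then lysed with CellTiter-Glo for 15 min at room temperature before luminescence reading.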

Test [6] in a line: qHTS of pediatric cancer cell lines to identify multiple opportunities for drug repurposing: Primary screen for MG 63 (6-TG R) cells (AID 1347105). Also: nearly all actives have a fitted effect of over 50% in size. Also: potency is read from the fitted curve at half-maximal effect. The essentials:
as §2

Test [7] is described as follows: qHTS of pediatric cancer cell lines to identify multiple opportunities for drug repurposing: Primary screen for control Hh wild type fibroblast cells (AID 1347106).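 Also: series mostly up to about 46 µM; a drop in luminescence marks cytotoxicity and a rise apparent proliferation; nearly all actives have a fitted effect of over 55% in size.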 The essentials:
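Viability after 48 h compound treatment at 37C, 500-1,000 cells/well, read as ATP luminescence with CellTiter-Glo. Primary screens used 11-point (MIPE, 0.78 nM-46 µM) or 8-point (NPC, 0.59 nM-46 µM) final concentrations; follow-up screens used 11-point dilutions.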

Test [8] can be described thus: qHTS of pediatric cancer cell lines to identify multiple opportunities for drug repurposing: Primary screen for Rh30 cells (AID 1347107). Also: nearly all actives have a fitted effect of over 75% in size. Also: potency is read from the fitted curve at half-maximal effect. An outline of the steps:
as §1

Test [9] can be described thus: qHTS of pediatric cancer cell lines to identify multiple opportunities for drug repurposing: Primary screen for Rh41 cells (AID 1347108). Also: nearly all actives have a fitted effect of over 70% in size. Also: potency is read from the fitted curve at half-maximal effect. The essentials: as §2
Test [10] in a line: qHTS of pediatric cancer cell lines to identify multiple opportunities for drug repurposing: Confirmatory screen for NB1643 cells (AID 1347109). Also: nearly all actives have a fitted effect of over 45% in size. Also: potency is read from the fitted curve at half-maximal effect. The essentials:
as §1

Test [11] is described as follows: qHTS of pediatric cancer cell lines to identify multiple opportunities for drug repurposing: Confirmatory screen for A673 cells (AID 1347110).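 Also: cells exposed to compound for 48 h before the viability read; nearly all actives have a fitted effect of over 65% in size.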 Also: potency is read from the fitted curve at half-maximal effect. An outline of the steps:
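Cells plated at 500-1,000/well were treated five hours later with multi-point dilutions up to 46 µM final. After two days, CellTiter-Glo was added and luminescence read.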

A short description of test [12]: qHTS of pediatric cancer cell lines to identify multiple opportunities for drug repurposing: Confirmatory screen for LAN-5 cells (AID 1347113). Also: potency is read from the fitted curve at half-maximal effect; nearly all actives have a fitted effect of over 65% in size. An outline of the steps: as §1
Test [13] is described as follows: qHTS of pediatric cancer cell lines to identify multiple opportunities for drug repurposing: Confirmatory screen for DAOY cells (AID 1347114). Also: nearly all actives have a fitted effect of over 65% in size. Also: potency is read from the fitted curve at half-maximal effect. The essentials: (§3)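 Viability measured as metabolically active cells via CellTiter-Glo luminescence following 48 hours of compound exposure, 11-point dilutions in confirmatory testing. 500-1,000 cells/well plated 5 hours before dosing; controls were DMSO and 2.3 µM bortezomib.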

The nature of test [14]: qHTS of pediatric cancer cell lines to identify multiple opportunities for drug repurposing: Confirmatory screen for SJ-GBM2 cells (AID 1347116). Also: nearly all actives have a fitted effect of over 60% in size. Also: potency is read from the fitted curve at half-maximal effect. An outline of the steps: as §3
Test [15] is described as follows: qHTS of pediatric cancer cell lines to identify multiple opportunities for drug repurposing: Confirmatory screen for BT-37 cells (AID 1347117). Also: nearly all actives have a fitted effect of over 55% in size. Also: potency is read from the fitted curve at half-maximal effect. An outline of the steps:
as §1

Test [16] in a line: qHTS of pediatric cancer cell lines to identify multiple opportunities for drug repurposing: Confirmatory screen for TC32 cells (AID 1347118). The essentials:
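Measured quantity: luminescence from CellTiter-Glo, reflecting metabolically active TC32 cells following 48 h of compound. Curves came straight from multi-point titrations, with 8 or 11 points in primary and 11 in confirmatory screening.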

The nature of test [17]: qHTS of pediatric cancer cell lines to identify multiple opportunities for drug repurposing: Confirmatory screen for NB-EBc1 cells (AID 1347115).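 Also: cells exposed to compound for 48 h before the viability read; nearly all actives have a fitted effect of over 45% in size.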 Also: potency is read from the fitted curve at half-maximal effect. An outline of the steps: as §1
A short description of test [18]: qHTS of pediatric cancer cell lines to identify multiple opportunities for drug repurposing: Confirmatory screen for MG 63 (6-TG R) cells (AID 1347119). Also: nearly all actives have a fitted effect of over 55% in size. Also: potency is read from the fitted curve at half-maximal effect. The essentials:
as §1

Test [19] in a line: qHTS of pediatric cancer cell lines to identify multiple opportunities for drug repurposing: Confirmatory screen for control Hh wild type fibroblast cells (AID 1347121). Also: nearly all actives have a fitted effect of over 70% in size. Also: potency is read from the fitted curve at half-maximal effect. The essentials:
as §1

The nature of test [20]: qHTS of pediatric cancer cell lines to identify multiple opportunities for drug repurposing: Confirmatory screen for Rh41 cells (AID 1347123).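 Also: 48 h compound exposure; nearly all actives have a fitted effect of over 60% in size.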 Also: potency is read from the fitted curve at half-maximal effect. An outline of the steps: as §1

For the molecule `CCCCCCCCCCCCCCCCCC(=O)OCC(O)CO` (stereo not drawn), the Potency entry in test [1], in test [2], in test [3], in test [4], in test [5] and in test [6] was “inactive” each time. For the same molecule, the Potency result in test [7], in test [8] and in test [9] was “inactive” each time.

As to `CC(=O)OCC(=O)[C@@]12N=C(C)O[C@@H]1C[C@H]1[C@@H]3CCC4=CC(=O)C=C[C@]4(C)[C@H]3[C@@H](O)C[C@@]12C`, the Potency result in test [1], in [2], in test [3], in test [4], in [5] and in test [6] was “inactive” each time. For the same molecule, the Potency result in test [7], in test [8], in test [9] and in test [13] was “inactive” in each case. Moreover, the Potency was 2.33 µM (active) in [10]; 0.293 µM (active) in test [11]; 1.47 µM (active) in test [12]; 1.04 µM (active) in [14]; 0.657 µM (active) in test [15]; 0.369 µM (active) in test [16].

For `Cc1cccn2c(=O)c(-c3nnn[nH]3)cnc12`, the Potency entry in test [1], in test [2], in test [3], in [4], in [5] and in [6] was “inactive” in each case. Also, the Potency result in [7] and in test [9] was “inactive” in each case.

With `NC(CO)(CO)CO`, the Potency result in test [1], in test [2], in test [3], in [4], in [5] and in [6] was “inactive” in each case. Also, the Potency entry in test [7], in test [8], in [9], in [10], in test [11] and in test [13] was “inactive” in each case. For the same molecule, the Potency result in test [17], in test [14], in [15], in [18], in test [19] and in test [20] was “inactive” in each case. In addition, the Potency in test [16] is 11.7 µM (active).

`C[C@H](CCC(=O)O)[C@H]1CC[C@H]2[C@@H]3C(=O)C[C@@H]4CC(=O)CC[C@]4(C)[C@H]3CC(=O)[C@]12C`: the Potency result in [1], in test [2], in [3], in test [4], in test [5] and in test [6] was “inactive” each time. For the same molecule, the Potency entry in test [7], in [8] and in [9] was “inactive” in each case.

On to `NCCC(O)(P(=O)(O)O)P(=O)(O)O`, for which the Potency entry in test [1], in [2], in test [3], in test [4], in test [5] and in test [6] was “inactive” each time. Besides, the Potency entry in test [7], in test [8] and in test [9] was “inactive” each time.

Turning to `C/C=C/c1ccc(OC)cc1`, the Potency entry in test [1], in test [2], in [3], in [4], in [5] and in [6] was “inactive” throughout. Further, the Potency entry in test [7], in [8] and in test [9] was “inactive” in each case.

`OCc1ccccc1O`: the Potency entry in test [1], in [2], in [3], in test [4], in [5] and in [6] was “inactive” in each case. Moreover, the Potency entry in test [7], in test [8] and in test [9] was “inactive” throughout.

Turning to `CN1[C@@H]2CC[C@H]1CC(OC(=O)c1c[nH]c3ccccc13)C2` (stereo partly drawn), the Potency result in [1], in [2], in [3], in [4], in [5] and in [6] was “inactive” throughout. Moreover, the Potency entry in test [7] and in test [9] was “inactive” in each case.

`O=c1ccc2ccccc2o1`: the Potency entry in test [1], in [2], in [3], in [4], in [5] and in test [6] was “inactive” throughout. The Potency result in test [7] and in test [9] was “inactive” in each case.

As to `C[C@]12C=CC(=O)C=C1CC[C@@H]1[C@@H]2[C@@H](O)C[C@@]2(C)[C@H]1CC[C@]2(O)C(=O)CO`, the Potency result in [1], in [2], in [3], in test [4], in test [5] and in test [6] was “inactive” in each case. The Potency result in test [7], in test [8], in [13], in test [17], in test [14] and in [15] was “inactive” each time. For the same molecule, the Potency result in test [18], in test [19] and in test [20] was “inactive” in each case. Besides, the Potency in [16] is 26.1 µM (active).

For the molecule `CCN(CC)C(=O)N1CCN(C)CC1`, the Potency result in [1], in test [2], in [3], in [4], in [5] and in test [6] was “inactive” throughout. Besides, the Potency result in test [7], in [8] and in [9] was “inactive” each time.

Take `O=c1[nH]c(=O)n([C@H]2CCCO2)cc1F`: the Potency entry in test [1], in test [2], in test [3], in [4], in test [5] and in test [6] was “inactive” throughout. The Potency result in [7], in [8] and in test [9] was “inactive” each time.

With `C[C@H](O)C(=O)Nc1c(I)c(C(=O)NC(CO)CO)c(I)c(C(=O)NC(CO)CO)c1I`, the Potency result in test [1], in [2], in test [3], in [4], in test [5] and in test [6] was “inactive” in each case. The Potency result in test [7], in test [8] and in test [9] was “inactive” in each case.

In the case of `CCN1CCC[C@H]1CNC(=O)c1c(OC)ccc(Br)c1OC`, the Potency entry in [1], in [2], in test [3], in [4], in test [5] and in [6] was “inactive” each time. Further, the Potency entry in [7], in [8] and in test [9] was “inactive” in each case.

`CC(C)(C(=O)c1cccnc1)c1cccnc1`: the Potency entry in test [1], in test [2], in test [3], in test [4], in test [5] and in [6] was “inactive” in each case. Also, the Potency entry in test [7], in [8], in [9], in test [10], in test [13] and in test [17] was “inactive” throughout. The Potency entry in test [18], in [19] and in test [20] was “inactive” in each case. Moreover, the results for the Potency in test [11] and in [16] were 0.369 µM (active) and 3.29 µM (active), respectively.

As for `CCN(CC)CCOc1ccc(C(O)(Cc2ccc(Cl)cc2)c2ccc(C)cc2)cc1` (stereo not drawn), the Potency in [1] was 21.1 µM (active); in test [2], 11 µM (active); in test [3], 23.7 µM (active); in test [4], 15.5 µM (active); in test [5] it was 21.1 µM (active). In test [7], the Potency result was “inactive”.

Regarding `CCCCC(CC)CN=C(N)NC(N)=NCCCCCCN=C(N)NC(N)=NCC(CC)CCCC` (stereo not drawn), the Potency in test [1] is 5.31 µM (active); in test [2], 2.46 µM (active); in test [3] it was 8.41 µM (active); in test [4], 4.37 µM (active); in test [5], 5.96 µM (active); in [6] it was 6.68 µM (active). Besides, the Potency is 18.8 µM (active) in [8]; 21.1 µM (active) in [9]; 5.22 µM (active) in test [10]; 3.29 µM (active) in test [11]; 7.37 µM (active) in test [12]; 4.14 µM (active) in test [13]. Besides, the Potency is 9.27 µM (active) in [17]; 1.17 µM (active) in test [14]; 8.27 µM (active) in [15]; 8.27 µM (active) in test [16]; 2.93 µM (active) in [18]; 2.93 µM (active) in test [19]. Also, the Potency in test [20] is 7.37 µM (active).
